LASV entry inh = inhibitors of Lassa virus binding or cell entry | Lassa virus pseudotype entry inhibition, cell reporter | Potency, µM (doses to about 37.9 µM), for the others: top-dose activity change, negative = inhibition, hits mostly inhibitors | 300,000 compounds, 1.2% hits | AID 540256; calls by dose curve; tested in HEK293 cells; note: potency is the fitted concentration of half-maximal effect; nearly all actives have a fitted effect of over 50% in size
FMDV inh = foot and mouth disease virus antiviral activity; FMDV antiviral cell-based qHTS; Potency, µM (top dose mostly 57.9 µM), without a hit: at the top dose activity change, negative = inhibition, actives largely listed as inhibitors; 410,000 compounds, 1.2% hits; AID 1159524; calls by dose curve; tested in HEK293T cells; note: read-out not given here; potency is the fitted concentration of half-maximal effect; nearly all actives have a fitted effect of over 45% in size
Marburg entry inh = inhibitors of Marburg virus binding or cell entry | Marburg virus pseudotyped entry inhibition, cell reporter | Potency, µM (top dose mostly 37.8 µM), inactives show top-dose activity change, negative = inhibition, hits mostly inhibitors | 300,000 compounds, 1.8% hits | AID 540276; calls by dose curve; tested in HEK293 cells; note: potency is the fitted concentration of half-maximal effect
Vaccinia Venus = vaccinia inhibition (Venus reporter); Potency, µM (titrated, usually from 36.5 µM), without a hit: at the highest dose activity change, negative = inhibition, most hits filed as inhibitors; 330,000 compounds, 0.46% hits; Vaccinia virus Venus reporter expression, fluorescence; calls by dose curve; tested in A549 cells; note: potency is the fitted concentration of half-maximal effect; nearly all actives have a fitted effect of over 30% in size
HCMV antiviral = inhibitors of human cytomegalovirus | HFF cells, HCMV-luciferase reporter, 72 h; active compounds read low | activity change, negative = inhibition, % at 57.5 µM | 410,000 compounds, 4.5% hits; in the data active = activity change below about -60%; inconclusive = no clear call, values can overlap the other calls; inactive = above about -39%
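Inhibition of viral replication was scored as loss of reporter luminescence in HFFs infected with HCMV-luciferase (MOI 1 PFU/cell) for 72 h; compounds tested at 2 doses, normalized to buffer and Salinomycin controls.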
VACV mCherry inh = inhibitors of vaccinia virus infection (mCherry reporter signal) | Vaccinia virus mCherry reporter infection, fluorescence | Potency, µM (highest dose often 36.5 µM), for inactives: at the top dose activity change, negative = inhibition, actives largely listed as inhibitors | 310,000 compounds, 0.63% hits; calls by dose curve; tested in A549 cells; note: potency is the fitted concentration of half-maximal effect; nearly all actives have a fitted effect of over 35% in size
Starred values were filed as active, the others as inactive; i = inactive; ? = inconclusive; . = no result given; [ ] = another dose, or the depositor's remark. In the library only some 6.5% were active in any assay of this set; here they are far more common. % is set by controls: 0 for no effect and ±100 for the full control effect.

SMILES | LASV entry inh | FMDV inh | Marburg entry inh | Vaccinia Venus | HCMV antiviral | VACV mCherry inh
CCN(CC)c1ccc(SS(=O)(=O)O)cc1 | ? | -15% | 3% | 15% | -37 | .
COC(=O)c1c(-c2ccc(Cl)cc2)noc1N1CCN(c2cccc(C)c2C)CC1 | 14%[46.1 µM] | ? | . | -9% | 11 | -11%
FC(F)(F)c1cnc(-c2cc3c(c(OCC4CCCO4)c2)OCCN(Cc2cccn2-c2nccs2)C3)c(Cl)c1 (stereo unspecified) | . | -10% | . | -2% | . | -11%
CCCCn1c(SCc2nnc(-c3ccccc3)o2)nc2c1c(=O)n(C)c(=O)n2C | 35%[14.3 µM] | 0% | -21% | -9% | -66* | -14%
O=C1Nc2ccc([N+](=O)[O-])cc2C1(O)N1CCCCC1 (stereo unspecified) | -2% | 56% | 30% | -1% | 20 | -13%
COc1ccc(-c2noc(N3CCC(C(=O)N4CCN(c5ccccn5)CC4)CC3)n2)cc1 | ? | 13µM* | ? | . | -83* | .
CC1CCCN(C(=O)COc2ccc(Nc3ccccc3)cc2)C1 (stereo unspecified) | -6% | 5% | ? | -8% | -32 | 5%
COc1ccccc1NC(=O)c1cnc(SCC(=O)N2CCCc3ccccc32)n(C)c1=O | -2%[46.1 µM] | -5% | . | -13% | 14 | -10%
COc1ccc(N(Cc2nc3ccccc3[nH]2)Cc2nnnn2-c2c(C)cccc2C)cc1 | . | . | . | . | 28 | .
COC(=O)C1=COC(C)C2CN3CCc4c([nH]c5ccccc45)C3CC12 (stereo unspecified) | . | -13% | . | 18% | . | -3%
COc1ccc(CNc2ncnc3c2c(-c2ccccc2)cn3-c2ccccc2)cc1 | -4%[46.1 µM] | ? | . | -6% | -6 | -13%
CC(C)Cc1nnc(NC(=O)c2ccc(-n3cncn3)c([N+](=O)[O-])c2)s1 | . | -13% | . | -7% | -25 | 4%
Nc1c(-c2ccccc2)c(CN2CCOCC2)nn1-c1ccc(C(=O)O)cc1 | 7% | -7% | ? | -5% | -24 | -9%
Brc1ccc(-[n+]2c(-c3ccccc3)cc(-c3ccccc3)cc2-c2ccccc2)cc1 | . | ? | . | ? | -98* | 0%
O=c1c(Cl)cc(Cl)nn1-c1ccccc1 | ? | 35µM* | 16µM* | -10% | -66* | -5%
CCC(C)NCCC(=O)Nc1ccc(Cl)c(S(=O)(=O)Nc2ccc(Cl)cc2)c1 (stereo unspecified) | 7% | 19% | 11µM* | -23% | -2 | -25%
COc1ccc(NC(=O)CS(=O)c2ccc(F)cc2)cc1 (stereo unspecified) | 28%[46.1 µM] | 17% | 2%[46.1 µM] | -1% | 2 | -15%
N#Cc1nc(-c2cccc3ccccc23)oc1NCC1CCCO1 (stereo unspecified) | 0% | 7% | 16% | -14% | -67* | -26%
Cc1sc2nc(C3CC3)nc(SCC(=O)NCc3ccco3)c2c1C | -21% | . | 2% | -25% | 7 | -4%
NS(=O)(=O)c1ccc(N/N=C/c2cn(-c3ccccc3)nc2-c2cccs2)c([N+](=O)[O-])c1 | ? | ? | 10µM* | -18% | -113* | -13%
CC(C)(C)NC(=O)C(c1ccc(O)cc1)N(Cc1ccccc1)C(=O)CCC(=O)Nc1nccs1 (stereo unspecified) | -10% | -2% | -28%[46.1 µM] | -11% | -20 | -11%
COc1ccc(NS(=O)(=O)c2ccc(C(=O)N3CCCCCC3)cc2)cc1 | ? | -22% | ? | -14% | -74* | -19%
O=C(CN1C(=O)COc2ccc(S(=O)(=O)N3CCCCCC3)cc21)Nc1cccc(Cl)c1 | -18%[46.1 µM] | -1% | . | -14% | -72* | -16%
CC(=O)NC1=C(N(C)C2CCS(=O)(=O)C2)C(=O)c2ccccc2C1=O (stereo unspecified) | 7.1µM* | 13µM* | ? | -1% | -33 | -10%
COc1ccc(CC(=O)Nc2cccc(S(=O)(=O)N3CCCCCC3)c2)cc1OC | 4.5µM* | ? | ? | -28% | -83* | ?
SMILES | LASV entry inh | FMDV inh | Marburg entry inh | Vaccinia Venus | HCMV antiviral | VACV mCherry inh
CCC(=O)N1CCc2cc(Br)cc(S(=O)(=O)NC3CCN(Cc4ccccc4)CC3)c21 | 2.2µM* | 17% | ? | -16% | ? | -10%
CCCCCCC(O)(c1ccc(OC)cc1)C(CN1CCOCC1)c1ccccc1 (stereo unspecified) | ? | -30% | ? | -16% | -69* | -3%
O=C(Nc1ccccc1)c1nnsc1S(=O)c1ccc(Cl)cc1 (stereo unspecified) | ? | -16% | ? | ? | -104* | .
COc1ccc(CN2CCN(C(=O)CCC(=O)Nc3nnc(CC(C)C)s3)CC2)cc1F | . | ? | . | . | -65* | .
Cc1c(C)c2c(c(C)c1O)CCC(C)(CN1CCN(c3cc(N4CCCC4)nc(N4CCCC4)n3)CC1)O2 (stereo unspecified) | . | . | 10µM* | . | . | .
CC1=CCC2C(=O)N(c3ccc(C(=O)Nc4ccccc4Cl)cc3)C(=O)C2C1 (stereo unspecified) | . | 0% | . | . | -102* | .
CC(CCCN(C)C)C(Cc1ccccc1)c1ccccc1 (stereo unspecified) | ? | -17% | ? | -16% | -78* | -24%
Cc1cc(=O)c(C(=O)NCCc2ccccn2)c2n1-c1ccccc1SC(c1cccs1)C2 (stereo unspecified) | . | 0% | . | 14% | . | -1%
Cc1ccc(NC(=O)c2ccc(Cl)c(N3C(=O)C=CC3=O)c2)cc1 | -9% | 40µM* | -1% | ? | -12 | .
COc1ccccc1CNc1nc(NCc2ccc(C(C)C)cc2)c2sccc2n1 | . | ? | . | -24% | ? | -8%
Cc1ccc(/C(N)=N/OC(=O)c2ccc(C)cc2Cl)cc1 | ? | ? | ? | -10% | -79* | -6%
CCOC(=O)C(CN1CCCC1)c1ccccc1 (stereo unspecified) | . | -15% | . | -9% | -24 | i
CC1(C)CC2CC(C)(CN2C(=O)c2cc(-c3ccc(O)cc3)on2)C1 (stereo unspecified) | ? | 34% | ? | -15% | -61* | ?
COC(=O)c1ccccc1NC(=O)CCS(=O)(=O)c1nc(-c2ccc3c(c2)OCO3)cc(C(F)(F)F)n1 | 15%[46.1 µM] | ? | 16%[46.1 µM] | -16% | -70* | -9%
O=C([C@@H]1C[C@@H](Sc2nc3ccccc3[nH]2)CN1Cc1c(F)cccc1F)N1CCOCC1 | . | -14% | . | -13% | . | -4%
Cc1cc(NCCCn2ccnc2)n2ncc(-c3ccc(Cl)cc3)c2n1 | ? | 3% | ? | ? | 14 | 13µM*
CCCS(=O)(=O)c1snnc1C | 12% | -17% | 16% | 0% | -72* | -6%
CCC[C@]12CCN3C(=O)N[C@@H](c4ccccc4)[C@](C(=O)OCC)(C1)[C@H]32 | . | . | 9%[14.2 µM] | . | . | .
COc1ccc(OC)c(NC(=O)NNS(=O)(=O)c2ccc(C)cc2C)c1 | 0% | -11% | -8% | -12% | -62* | -17%
Cc1cccc(OCCN2C(=O)C(=O)c3cc(C)ccc32)c1 | ? | 7% | ? | 4% | -89* | ?
CCN(CC)S(=O)(=O)c1ccc(C)c(NC(=O)CNc2cccc(S(=O)(=O)N3CCOCC3)c2)c1 | -10% | -27% | 0%[46.1 µM] | -5% | -4 | -28%

Screens as filed in PubChem.
